FMDV inh: antivirals against foot and mouth disease virus | Potency, µM (highest dose often 57.9 µM), inactives show at the top dose activity change, negative = inhibition, most hits filed as inhibitors | AID 1159524 | 1.2% of 410,000 active | FMDV antiviral cell-based qHTS; calls by dose curve; tested in HEK293T cells; note: read-out not given here; potency is the fitted concentration of half-maximal effect; nearly all actives have a fitted effect of over 45% in size
Giardia FBPA inh: Giardia lamblia aldolase inhibition | A8B2U2 | purified Giardia FBPA | Potency, µM (top dose mostly 59.6 µM), for inactives: top-dose activity, negative = inhibition, most hits filed as inhibitors | 0.71% of 290,000 active; note: potency is the fitted concentration of half-maximal effect; nearly all actives have a fitted effect of over 55% in size
Target sequence (A8B2U2 whole entry, looked up): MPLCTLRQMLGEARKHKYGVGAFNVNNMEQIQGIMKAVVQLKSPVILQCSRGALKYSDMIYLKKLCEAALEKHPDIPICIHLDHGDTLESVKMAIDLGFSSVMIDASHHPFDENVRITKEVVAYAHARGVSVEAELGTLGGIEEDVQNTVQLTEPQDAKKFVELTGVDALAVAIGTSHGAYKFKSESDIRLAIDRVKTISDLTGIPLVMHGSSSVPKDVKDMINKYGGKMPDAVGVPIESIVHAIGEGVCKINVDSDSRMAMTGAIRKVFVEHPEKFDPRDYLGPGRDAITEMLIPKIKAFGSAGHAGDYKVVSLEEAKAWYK
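40 nM FBPA preincubated 10 min at RT with compound (up to 57.5 uM final), then substrate plus GAPDH/TPI/NAD/arsenate coupling and diaphorase/resazurin added. Fluorescence read after 20 min at RT, 525/598 nm.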
Tb PYK inh: blocks Trypanosoma brucei pyruvate kinase | Potency, µM (top dose mostly 76.8 µM), for the others: at the highest dose activity, negative = inhibition, actives largely listed as inhibitors | Q57TT1 | 0.12% of 410,000 active | TbPYK enzyme, Kinase-Glo Plus ATP luminescence, 45 min; note: potency is the fitted concentration of half-maximal effect; nearly all actives have a fitted effect of over 50% in size
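T. brucei PYK with substrate was exposed to pin-transferred compounds across a concentration series, then started with 130 uM ADP (final). After 45 min at room temperature, Kinase-Glo Plus luminescence was read, normalized and curve-fitted.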
RE007 growth inh: less growth of the S. pombe RE007 Vpr strain | S. pombe RE007 Vpr strain, BacTiter-Glo ATP luminescence, 24 h | Potency, µM (highest dose often 92.2 µM), without a hit: top-dose activity change, negative = less growth, most hits filed as inhibitors | AID 651644 | 0.21% of 360,000 active; active = well fitted falling curve with a large enough effect; inconclusive = small, poorly fitted or top-dose-only effect; inactive = no such curve, though single readings can be large or run the other way; note: potency is the fitted concentration of half-maximal effect; nearly all actives have a fitted effect of over 50% in size
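Fission yeast RE007 carrying one integrated HIV-1 vpr copy, seeded at OD 0.01 in PMG+AL medium with 23 nL pinned compound. Grown 24 h at 30 degrees; viability read by BacTiter-Glo luminescence after 5 min.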
Sm TGR inh: inhibitors of Schistosoma mansoni thioredoxin glutathione reductase. Q962Y6. purified TGR, DTNB reduction, TNB absorbance 405 nm. Potency, µM (series often up to 114 µM), for the others: at the highest dose activity change, negative = inhibition, actives largely listed as inhibitors. 3% of 360,000 active. AID 485364; note: potency is the fitted concentration of half-maximal effect; nearly all actives have a fitted effect of over 60% in size
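TGR 20 nM + NADPH 100 uM (dispensed conc.), cpd preinc 15 min RT; start with NADPH (500 uM addition) then DTNB (15 mM addition). Kinetic TNB absorbance, 405 nm filter. Four-parameter Hill fit across titration.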
HCMV antiviral: blocks human cytomegalovirus replication. HFF cells, HCMV-luciferase reporter, 72 h; active compounds read low. activity change, negative = inhibition, % at 57.5 µM. 4.5% of 410,000 active. AID 1259415; in the data active = activity change below about -60%; inconclusive = no clear call, values can overlap the other calls; inactive = above about -39%
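Cell-based, HFFs, 1000 cells/well, 16 h 37C; cpds in DMSO + HCMV-luc, MOI 1 PFU/cell; 72 h 37C; OneGlo luminescence after 5 min RT; norm. to buffer vs Salinomycin 10uM.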
Active calls of the source: *; ? = inconclusive; / = no result given; [ ] = remark or other dose. Only some compounds are listed: those with a hit (about 7.7% of all), similar ones and a draw of the others. Unless noted, calls come from the whole dose curve; as a rule, active = well fitted curve in the direction sought with a large enough effect; inconclusive = small, poorly fitted or top-dose-only effect, or another doubt; inactive = no such curve, though single readings can be large; an effect the other way counts as inactive or inconclusive. % is set by controls: 0 for no effect and ±100 for the full control effect.

SMILES	FMDV inh	Giardia FBPA inh	Tb PYK inh	RE007 growth inh	Sm TGR inh	HCMV antiviral
CCCCOCC1CN(CCCC)S(=O)(=O)c2c(Oc3ccc(OC)cc3)cccc2O1 (stereo not given)	/	/	/	/	/	-4.6
CCOC(=O)C1(CCOc2ccccc2)CCN(Cc2ccc(O)c(OCC)c2)CC1	-25.6%	8.2%	3.7%	-14.7%	44.7µM*	20.5
CCOc1ccc(CNC(=O)c2ccc(Sc3ccc(C)cc3)c(N)c2)cc1OC	?	/	4.1%	/	-1.1%	-62.1*
O=C(c1cc(COc2c(F)cccc2F)on1)N1CCC(c2ccncc2)CC1	-3.6%	2.2%	-3.3%	1.5%	3.3%	-83.8*
COc1ccccc1N=c1scc(-c2ccc3c(c2)NC(=O)CO3)n1CC1CCCO1 (stereo not given)	35.5µM*	-5.2%	-17.4%	-16.3%	0.7%	?
Cc1ccc(S(=O)(=O)N2CCC([C@H](C#N)c3ccccc3)CC2)cc1	/	/	/	/	/	-12.4
CCOC(=O)c1[nH]c(=O)[nH]c1CSc1ccccn1	1.1%	-1.1%	-5.7%	-26.1%	14.1µM*	74.0
COc1ccc(NC(=O)CSc2nnc(-c3cccs3)o2)cc1	-14.3%	/	1.6%	/	3.7%	81.7
COc1ccc(N2CC(NC(=O)/C=C\c3ccc4c(c3)OCO4)CC2=O)cc1 (stereo not given)	-19.8%	/	-3.8%	/	5.2%	56.4
O=C(NCc1ccc(Cl)cc1)C1CCN(c2nn3cc(-c4ccc(F)cc4)nc3s2)CC1	19.0%	/	-0.5%[15.4 µM]	/	-1.2%	?
Cc1ccc(-n2nc(C(C)(C)C)cc2NC(=O)Nc2ccc(OCCN3CCOCC3)c3ccccc23)cc1	/	/	-5.3%	/	/	/
c1ccc(-c2cc3c(ccc4nonc43)nn2)cc1	18.4%	9.6%	-11.3%	-2.9%	0.0%	37.3
Cc1ccc(NC(=O)c2cc(Cl)ccc2[N+](=O)[O-])cc1C	-0.1%	-3.6%	2.6%	-20.4%	0.7%	-73.4*
COc1cccc(C(O)c2nc(/C=C/c3ccc(C(F)(F)F)cc3)cs2)c1 (stereo not given)	-20.9%	/	5.1%	-8.7%[18.4 µM]	/	-62.2*
COc1ccccc1OCC(=O)Nc1ccc(N2CCCCC2)cc1	17.3%	-5.3%	0.4%	-2.0%	0.0%	33.8
Cc1ccc(NC(=O)COc2ccccc2CNC(C)(C)CC(C)(C)C)cc1	0.0%	6.2%	-9.9%	-12.6%	-6.0%	-64.7*
CCOC(=O)CNC1CC(=O)N(c2ccc(Br)cc2)C1=O (stereo not given)	-14.4%	2.3%	-0.3%	12.6µM*	10µM*	11.5
Cc1cc(C(=O)Nc2c(C)nn(Cc3ccccc3Cl)c2C)no1	-2.2%	4.1%	0.2%	2.4%	10.6%	-7.4
Cc1ccc(C(Nc2ccccn2)c2ccc3cccnc3c2O)cc1 (stereo not given)	-8.7%	/	35.3%	/	1µM*	-64.3*
Cc1nnc2c(Nc3cccc(O)c3)nc3ccccc3n12	-6.3%	/	-1.5%	/	2.5%	33.3
COc1ccc(CNC(=O)C2(c3cccs3)CCOCC2)cc1	-15.7%	/	-4.7%	/	13.4%	1.5
COc1ccc(NC(=S)N(CCCN2CCOCC2)Cc2cn(C)c3ccccc23)cc1	5.4%	1.6%	-9.0%	5.2%	3.0%	-97.9*
Cc1ccc(Cn2cc3c(n2)-c2c(oc(C(=O)Nc4ccc(F)cc4F)c2C)CC3)cc1	-16.6%	/	8.4%	/	6.8%	8.4
[O-][n+]1onc2c1CCc1c-2nn(-c2ccccc2Cl)[n+]1[O-]	/	-12.9%	-14.2%	3.4%	-1.8%	-99.7*
O=C(NCCN1CCCC1)c1ccc(Cn2c(=S)[nH]c3ccc(Br)cc3c2=O)cc1	26.4%	9.8%	-25.1%	-19.9%	-7.4%	4.6
SMILES	FMDV inh	Giardia FBPA inh	Tb PYK inh	RE007 growth inh	Sm TGR inh	HCMV antiviral
CCCCN(C)CCCNC(=O)Cn1ncc2c3ccccc3n(Cc3ccccc3)c2c1=O	-12.4%	/	1.5%	/	-15.3%	-2.6
COc1ccc(C(NC(=O)/C=C\c2ccco2)c2ccc(OC)c(OC)c2)cc1 (stereo not given)	-10.8%	5.8%	?	-2.6%	12.6µM*	-15.2
O=C(Cn1c(=O)oc2ccccc21)NCc1ccc(Cl)cc1	2.2%	/	0.4%	/	9.8%	-32.5
CCCCS(=O)(=O)Nc1ccc(C)cn1	29.4%	7.92µM*	-29.7%	-6.1%	-17.2%	55.8
Cc1ccc(C)n1-c1ccc(N2CCOCC2)cc1	-15.4%	?	-6.6%	-11.8%	24.2%	-73.2*
C#CCOCCOCCOCCNc1nc(N2CCN(C(=O)[C@H](CCC(=O)O)n3cc(C(N)CC(C)C)nn3)CC2)nc(N2CCN(C(=O)[C@H](Cc3ccc(O)cc3)n3cc(C(N)[C@H](C)CC)nn3)CC2)n1 (stereo not given in full)	/	-8.7%	/	/	39.8µM*	/
O=C1CC(N2CCN(c3ccccc3Cl)CC2)C(=O)N1c1ccc(F)cc1 (stereo not given)	/	-5.6%	-2.5%	?	?	-26.2
COc1ccc(OC)c2c1C(=O)C(Cl)=C(Cl)C2=O	20µM*	1.26µM*	2.82µM*	?	?	-91.2*
COc1ccc(-c2cc3nc(-c4ccc(Br)cc4)cc(C(F)(F)F)n3n2)cc1	-5.2%	/	-4.4%	/	-8.7%	8.3
CC(=O)c1c(C)[nH]c(C(=O)OCC(=O)Nc2cccnc2Cl)c1C	?	/	-2.7%	2.3%	/	-1.5
COc1ccc(Cl)cc1N(CC(=O)NC(C)(C)C)S(=O)(=O)c1ccc(C)c([N+](=O)[O-])c1	-11.4%	-8.5%	3.9%	7.8%	-22.6%	-76.3*
COC(=O)c1ccccc1NC(=O)C1=CC(c2ccc(C)cc2)=NS(=O)(=O)N1C	-2.4%	/	1.0%	/	-0.9%	-2.2
CC1(C)CC=C(O[Si](C)(c2ccccc2)c2ccccc2)CC1	/	2.0%	/	/	/	/
Nc1c(C(=O)c2ccccc2)sc2nsc(SCCN3CCCC3)c12	-16.3%	1.1%	-2.4%	-5.1%	39.8µM*	-90.8*
CN(O)/C=C/C(=O)c1ccc(Br)cc1	6.7%	-1.9%	-4.6%	-0.4%	8.91µM*	?
Cc1nn2c(=O)cc(COC(=O)c3cccc(NC(=O)COc4ccccc4C)c3)nc2s1	2.82µM*	/	-4.4%	/	-10.5%	?
Cc1cnc(NC(=O)c2ccc3c(c2)OCCO3)s1	10µM*	/	-11.6%	-24.7%	-9.4%	-79.7*
Cc1ccc([C@@H]2CC(=O)[C@@H]3CN(S(=O)(=O)c4ccc(C)cc4)[C@H](c4ccccc4)C[C@@H]3N2S(=O)(=O)c2ccc(Cl)cc2)cc1	-4.5%	/	6.5%	-6.8%	/	-17.9
COc1ccc(-c2noc(N3CCC(C(=O)Nc4ccc(OC)cc4OC)CC3)n2)cc1	-8.4%	-4.7%	-0.4%	-1.9%	1.3%	-39.2
CN1CCc2cc(O)cc3c2C1Cc1ccc(O)c(O)c1-3 (stereo not given)	-18.7%	14.1µM*	/	/	/	/
Cc1cccc2nc(CSCc3ccco3)cn12	6.6%	?	6.3%	-7.3%	28.2µM*	159.4
